The values below come from PubChem BioAssay (NCI).

This is part of a sample that, as a whole, favours compounds with a hit. Of some 83,000 tested, about 20% had one in any assay.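 Single-concentration screen, 48 h exposure, 96-well plates. Endpoint: percent growth. Below 10 = active.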 Values without a mark were called inactive. Active and inactive are the calls of the source.

Test systems include NCI-H23 lung; NCI-H226 lung; NCI-H322M lung; HOP-62 NSCLC; NCI-H460 lung; HOP-92 NSCLC; NCI-H522 lung; A549/ATCC NSCLC; 786-0 renal; COLO 205 colon; DU-145 prostate; K-562 leukemia; MALME-3M melanoma; MDA-MB-231 breast; RXF 393 renal; SF-268 CNS; SF-295 CNS; SF-539 CNS; UACC-257 melanoma; M14 melanoma.
Assay in all cases: NCI-60 one-dose screen, 48 h (100 = growth as untreated, 0 = no growth, -100 = all killed)
Holding throughout (details): 10 µM unless noted

Take `CC(=O)OC[C@]1(C)C=C2C(=O)[C@](C)(O)C3(CC3)C(C)=C2[C@H]1O`: the growth with NCI-H23 lung is -35.5% (active); in the assay on NCI-H226 lung it was -15% (active); in the assay on NCI-H322M lung it was -23.1% (active); in the assay on HOP-62 NSCLC it was -29.4% (active); in the assay on NCI-H460 lung it was -37.4% (active); with HOP-92 NSCLC it was -25.8% (active). Moreover, the growth in the assay on NCI-H522 lung was -52.5% (active); in the assay with A549/ATCC NSCLC it was -21.4% (active); in the assay on 786-0 renal, -46.2% (active); in the assay on COLO 205 colon, -33.5% (active); with DU-145 prostate, -19.4% (active); in the assay with K-562 leukemia, 27.2%. The growth with MALME-3M melanoma is -78.8% (active); with MDA-MB-231 breast, -28.1% (active); in the assay with RXF 393 renal, -79.4% (active); in the assay with SF-268 CNS it was -8.2% (active); in the assay on SF-295 CNS, -19.3% (active); with SF-539 CNS, -68.9% (active). For the same molecule, the growth with UACC-257 melanoma was -28.9% (active); in the assay on M14 melanoma, -66.9% (active).

With `O=[N+]([O-])CC(O)C(Cl)(Cl)Cl` (stereo not given), the growth in the assay with NCI-H23 lung is 98.6%; in the assay with NCI-H226 lung, 103%; with NCI-H322M lung, 103%; with HOP-62 NSCLC, 99.8%; with NCI-H460 lung it was 101%; with HOP-92 NSCLC, 93.2%. Also, the growth was 99.1% with NCI-H522 lung; 106% in the assay on A549/ATCC NSCLC; 103% with 786-0 renal; 98.2% in the assay on COLO 205 colon; 117% in the assay on DU-145 prostate; 113% in the assay with K-562 leukemia. The growth was 97.5% in the assay on MALME-3M melanoma; 122% in the assay on MDA-MB-231 breast; 116% in the assay with RXF 393 renal; 101% with SF-268 CNS; 102% in the assay with SF-295 CNS; 92.6% with SF-539 CNS. The growth was 111% in the assay on UACC-257 melanoma and 104% in the assay on M14 melanoma.

As to `C[C@@]1(CCCCCCCCCc2ccc(O)cc2)C[C@]2(C)OC(=O)C[C@@H]2OO1`, the growth was 99.4% in the assay on NCI-H23 lung; 102% with NCI-H226 lung; 105% in the assay on NCI-H322M lung; 104% in the assay with HOP-62 NSCLC; 108% in the assay on NCI-H460 lung; 82.7% with HOP-92 NSCLC. The growth was 90% in the assay with NCI-H522 lung; 99.4% in the assay with A549/ATCC NSCLC; 80.2% in the assay with 786-0 renal; 124% in the assay with COLO 205 colon; 130% with DU-145 prostate; 70% in the assay on K-562 leukemia. Further, the growth in the assay with MALME-3M melanoma is 105%; in the assay with MDA-MB-231 breast, 105%; with RXF 393 renal, 120%; in the assay on SF-268 CNS it was 123%; with SF-295 CNS, 91.9%; in the assay with SF-539 CNS, 139%. The growth in the assay with UACC-257 melanoma is 102%; in the assay with M14 melanoma, 99.8%.

`CC(=O)O[C@H](C[C@H](C(C)C)N(C)C(=O)[C@@H](NC(=O)[C@H]1CCCCN1C)C(C)C)c1nc(C(=O)N[C@@H](Cc2ccccc2)C[C@H](C)C(=O)O)c(C(C)C)s1`: the growth with NCI-H23 lung was 22.9%; with NCI-H226 lung it was 58.9%; in the assay with NCI-H322M lung it was 35.8%; in the assay with HOP-62 NSCLC, 20%; in the assay on NCI-H460 lung it was 6.51% (active); in the assay on HOP-92 NSCLC it was 51.5%. For the same molecule, the growth in the assay on NCI-H522 lung was -21.1% (active); in the assay on A549/ATCC NSCLC, 8.67% (active); in the assay with 786-0 renal it was 16%; in the assay with COLO 205 colon, -60% (active); in the assay on DU-145 prostate, -0.791% (active); with K-562 leukemia, 6.34% (active). Besides, the growth in the assay with MALME-3M melanoma is 64.9%; in the assay on MDA-MB-231 breast, 12.9%; with RXF 393 renal, 44.1%; in the assay on SF-268 CNS, 27.7%; in the assay with SF-295 CNS, -0.193% (active); in the assay on SF-539 CNS, -10.7% (active). The results for the growth with UACC-257 melanoma and in the assay on M14 melanoma were 41.5% and 4.52% (active), respectively.

For the molecule `COc1cc2c(c(OC)c1OC)-c1ccc([O-])c(=O)cc1[C@@H](NC(C)=O)CC2.COc1cc2c(c(OC)c1OC)-c1ccc([O-])c(=O)cc1[C@@H](NC(C)=O)CC2.[Cu+2]`, the growth in the assay with NCI-H23 lung is 27.1%; in the assay on NCI-H226 lung, 37.8%; with NCI-H322M lung, 57%; in the assay with HOP-62 NSCLC, 27.4%; in the assay on NCI-H460 lung it was 5.2% (active); in the assay with HOP-92 NSCLC, 9.89% (active). In addition, the growth is -24.5% (active) with NCI-H522 lung; 45.1% in the assay with A549/ATCC NSCLC; 43% in the assay on 786-0 renal; 9.04% (active) with COLO 205 colon; 4.95% (active) with DU-145 prostate; 2.76% (active) with K-562 leukemia. For the same molecule, the growth in the assay on MALME-3M melanoma is 52.5%; in the assay on MDA-MB-231 breast it was 35.5%; in the assay with RXF 393 renal, 13.4%; in the assay with SF-268 CNS, 27.1%; with SF-295 CNS, 18.7%; in the assay with SF-539 CNS, -17.2% (active). Also, the values for the growth in the assay with UACC-257 melanoma and with M14 melanoma were 45.1% and 7.83% (active), respectively.

Turning to `CCCCCN(CCCCC)CC(O)c1cc(Cl)ccc1OC` (stereo not given), the growth is 37.6% with NCI-H23 lung; 65.2% in the assay with NCI-H226 lung; 62.2% in the assay with NCI-H322M lung; 4.36% (active) in the assay with HOP-62 NSCLC; 15.4% in the assay with NCI-H460 lung; -6.26% (active) in the assay with HOP-92 NSCLC. The growth was 21.4% in the assay with NCI-H522 lung; 42.2% with A549/ATCC NSCLC; 24.7% with 786-0 renal; 13.3% in the assay with COLO 205 colon; 40.1% in the assay on DU-145 prostate; 14.8% in the assay on K-562 leukemia. For the same molecule, the growth with MALME-3M melanoma was 66.9%; in the assay with MDA-MB-231 breast it was 18.8%; in the assay with RXF 393 renal, 30.7%; in the assay on SF-268 CNS, 42.3%; in the assay on SF-295 CNS, 23.9%; in the assay on SF-539 CNS, 53.2%. For the same molecule, the values for the growth with UACC-257 melanoma and with M14 melanoma were 47.4% and 23.1%, respectively.

`CN[C@@]1(c2ccccc2Cl)CCCC[C@@H]1NCC1CCCO1` (stereo not given in full): the growth in the assay on NCI-H23 lung is 97.4%; with NCI-H226 lung, 97.8%; in the assay on NCI-H322M lung, 94.1%; with HOP-62 NSCLC, 97.4%; with NCI-H460 lung it was 110%; with HOP-92 NSCLC, 92%. The growth in the assay with NCI-H522 lung is 91.3%; with A549/ATCC NSCLC it was 98%; with 786-0 renal it was 97.7%; in the assay on COLO 205 colon it was 109%; in the assay with DU-145 prostate, 111%; with K-562 leukemia it was 100%. Also, the growth with MALME-3M melanoma was 95.3%; in the assay with MDA-MB-231 breast it was 105%; in the assay on RXF 393 renal, 106%; with SF-268 CNS, 103%; in the assay with SF-295 CNS it was 98.2%; in the assay with SF-539 CNS, 97%. For the same molecule, the growth with UACC-257 melanoma is 96.5%; in the assay with M14 melanoma, 101%.
